A number with no mark means an inactive call.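 The calls were made as follows: active = curve rank above 3; inactive = curve rank 0.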
Tested on: KeratinoSens (HaCaT ARE-luciferase) cells
Assay: Nrf2/ARE luciferase activation call in qHTS KeratinoSens assay (1 = active, 0 = inactive)

SMILES	Nrf2/ARE luciferase activation call
O=C(O)/C=C\C(=O)O.O=C(O)/C=C\C(=O)O.c1cc(CN2CCCCC2)cc(OCCCNc2nc3ccccc3s2)c1	not active ARE inducer (skin sensitizer alert)
Cc1ccc(S(=O)(=O)O)cc1.NC1CCN(c2nc3c(cc2F)c(=O)c(C(=O)O)cn3-c2ccc(F)cc2F)C1 (stereo not drawn)	not active ARE inducer (skin sensitizer alert)
CCCC[n+]1ccccc1C.O=S(=O)([O-])C(F)(F)F	not active ARE inducer (skin sensitizer alert)
CN1CCC(=C2c3ccccc3Sc3ccccc32)CC1.O=C(O)/C=C\C(=O)O	not active ARE inducer (skin sensitizer alert)
Cc1ccccc1C(OCCN(C)C)c1ccccc1.O=C(O)CC(O)(CC(=O)O)C(=O)O (stereo not drawn)	not active ARE inducer (skin sensitizer alert)
CN(C)CCN(Cc1ccccc1)c1ccccn1.O=C(O)CC(O)(CC(=O)O)C(=O)O	not active ARE inducer (skin sensitizer alert)
CCn1cc[n+](C)c1.O=S(=O)([O-])C(F)(F)F	not active ARE inducer (skin sensitizer alert)
O=C(O)/C=C/C(=O)O.OCCOCCN1CCN(C2=Nc3ccccc3Sc3ccccc32)CC1.OCCOCCN1CCN(C2=Nc3ccccc3Sc3ccccc32)CC1	not active ARE inducer (skin sensitizer alert)

Reference: the supplement of paper PMC10933113
